# Experimental data as given in the supplement of paper PMC12632987.
# In all, about 4,500 sequences were measured (“median log2 fold change of GCK-ALFA target abundance (FLAG IP / Myc IP barcode read proportion)”: median about 0.078, lowest 2% from about -0.6 on). The entries come from a sample that favours the lowest values as a whole.
# B1: GBRAP_11_2819 (protein)
# chain: MDEVVKELIEVLKKLAEAADKYLKEDVGDEELLKKIEELAKKALELAKKLNDPAVIREAQAILDTVEEAKKDPANREQYVANARAGARTLLANLEEEAEE
# B2: GBRAP_35_5522 (protein)
# chain: DSDTLTVEMLVATIEDLTLAVPDMDVETAVQIATQLIKAAEELAKDIKNNVEGLKKLRDALAKLRDALEKHYGDDPLAQQVIAQIDKLIAEIDKMIKEAK
# B3: GBRAP_95_7082 (protein)
# chain: EEDLETLEDLAQTAIDLYEAGFEEQAARAAKAAAEELEELGYKVADKELLTKLLTYAADLAPKYFDEEEIERWLKIAEATGAPQSIIDALRAALAAKKAA
# B4: GBRAP_125_2963 (protein)
# chain: SEEEDLKALATLAKALGFDEDDVAEAVELARKFGIKNTVIALFLAEGYEEVAELVEKLTEEEVREVLKELAKEIEANPDLTPEEVVELAKKLLEKKIAKK
# B5: GBRAP_39_5685 (protein)
# chain: EEEEEDENVVSYLEGLAAARLYETGKSLEELFEEAKKILKALAKEEPELKELIEELIELAEKKGDEAKLALIGIAVLVEEGTPLEEIKENIEKVINYFKK
# B6: GBRAP_39_5686 (protein)
# chain: EEEEENEDVVSYLEGLAAKYLYETGKSLEEAFEEAKKILLKLAEEHPELKELIEKLIELAEKKGEEAKLALIGIAVLVKQGTPLEEIKENIEKVIAYFES
# B7: GBRAP_125_3124 (protein)
# chain: AEAQALADLAAVLKALGFDDEDVAEAVELAAAHSIRGTLYAALLALGDEEGADLVAKLTEEQTKEVVAAVNAWLKAHPDATPEEVKEKLLALLKEAVAAS
# B8: GBRAP_160_4816 (protein)
# chain: MEKVEELLKEAEEDLLDTAEASKDLPIEDRAALLRAEGYTSILELKEELNLSDETEDKLVAIVDELVARLLANPDLTPEEVLALVKEAYEKMKKIVLEEA
# B9: GBRAP_11_2768 (protein)
# chain: KKEELKKAAELAEKAAKTVEKLLKEGVDNEELLKEIEELLKELKKLTEKYGNEDMKKLVKIAEELLEEIKKDPENAEEYAKELKATLDVLAGQYLLEAEE
# B10: GBRAP_128_3156 (protein)
# chain: SVEEVRKKTRELLEKIKESDDETARELARELFELIGTLSPEEAEAAVEVILERLPELSEEKLEILADVAREMMPKYDPYKANLLAEVEVEALNEAEELEE
# B11: GBRAP_160_4781 (protein)
# chain: SEKKEKLKKAIEEAAKEIKEAIDTESPEQVLTVVRGEGGDILQEAEELGIDNEEALEGLDKGIKELEAAMKAAADASPEEKKAIVDKAKEKMIETLDKLT
# B12: GBRAP_52_5905 (protein)
# chain: MRARLRADLEEIIAAVRAGDLEAARAKARELAETYDDEELELAAEELAALVLEAPREDLPAWWRTAEIIAEALEEAGRDEVLADLVLSRTAAAIHEVLQR
# B13: GBRAP_184_5056 (protein)
# chain: MIHEKVIKAETLEELEEKLEELEEELKDFKGELIVHVEIPEFTEEMIELIIERLKRILENGYVSSVTLGLDGKMSEEVVDLAIKLADEAGIKLVIALEEE
# B14: GBRAP_14_3829 (protein)
# chain: MEEIEAVIEEAREDLIELFEEIVPEKAEELAEAVEEVFEELKRRIKETGNVEEAIEEARERLKEEAKKILADEPEEIRNLVLAAIDIEFAELEEEIEELL
# B15: GBRAP_160_4075 (protein)
# chain: SKETEELKKEIKEIAEEAIEFIKESNLENQIAIAEMMAGDILMLVFEAPFISDEDEERIDKILDKYVELLKENKDWSLEEKEEIIKEMAEEVIKEVEKAS
# B16: GBRAP_11_2853 (protein)
# chain: KKEKLKEIAELAEEAIKLLEELLKKGVDDEELQKKILEKLKELLELVKKYLDEADVKLAEYALESFEKSLKDPENAEEYVNEALAFLRVLLGNVLLEIDE
# B17: GBRAP_78_6627 (protein)
# chain: EVEELLEKALEKVEEAAKLATKIPSEKAIDILDELIDAFEYLEEAIEEGGDLEKIEKALKELKKALELIKEQNDPKLEPLKKEVEEAIKLLEKAKKKIKE
# B18: GBRAP_177_5010 (protein)
# chain: SRLAEIEAAADDPEALLALVAATDLRELSREELLALLRALARAIAREGPRPELLEAAVRVAVALITDHGVSLAEVVAILIEHADPDTVEEVVERVAERLA
# B19: GBRAP_39_5638 (protein)
# chain: SREEEAEETFDYLEALGAKLLSERGISLDELLEEEYKYAREAFKDDPELLAAIDELYELALKGDDTDKLAAAGAFSLVREGKSKEEVLEAVELLIYYLKS
# B20: GBRAP_160_4650 (protein)
# chain: EERKEKLKERIKELIEEAYEMMKGETHEERIAIARVMGGDIILELDEDEGVSDEAIEEVDKIMDEFVATLEANPDLTDEEIRALLEEMLKKIFEIIDKYT
# B21: GBRAP_9_7158 (protein)
# chain: MDELVAKLREVIEDAFEEIKEVVPEEVKPIVEKLREEAEKRLEELEEDPEATPEELVEEAKRILREFRERMKKEVDEETAKIVDAIVDTAELEIEEIEEE
# B22: GBRAP_39_5717 (protein)
# chain: EEEEEAENIFSYYEAVGAAEMYKRGISLEELFERTLAEARELAADDPELLAALEELEELALKAGDEAKLAATGIMVRLVEGAPREEVLADLKKLIAYLKS
# B23: GBRAP_160_4742 (protein)
# chain: KEELEKLKKEIEEIFKEGIELLKESEKEEALTIVRGIMGDVIMEVMSSEAASDELEEKIAEIADKAIEEVEKNKDAPIEKVIEIVEKAREEILKLIEEEI
# B24: GBRAP_160_4574 (protein)
# chain: SEEMKKLKEEIKEITEEAKEFIEGQSREEQIAIVKVAMGDILLLLDENPLVSDETEDKAAAIGDALIAYIEAHPDLTAEEIKELLEKATEEIIKLIEKEE
# B25: GBRAP_128_3555 (protein)
# chain: STEEVVEEAEELLEKIKESDEEEAREYARELVRLLASVDEESREAIVKVILERLPELTVEQLEILADVFREERPKVDPDVANALAEIEVEALNVALEKEE
# B26: GBRAP_137_3630 (protein)
# chain: ATVEIEVEEYEDVVEITVTLKDAAKAEAVKELVLDVAHEHGALAVSVEVEEDGTLVVTVWVPREKAEAFLEALVRRLQTELGLRVRVRNLDTGEEEEFEP
# B27: GBRAP_128_3422 (protein)
# chain: SRAAAVARARALLEAMKTADDATAAALADELAALFASADLETAEAIAEVIRAEIPKLTAKQLDILADAFRAALPKLTPEKANIAADVIVDLLNEREELEE
# B28: GBRAP_128_3379 (protein)
# chain: MDEEKLERVRELVRRAIESDVEETRELTREVVRLMGTLSPEEREAAAEIVIEALPEFSREKLDAIADTIRELRPELDPLGQELAAEVEVAALNRAEELEE
# B29: GBRAP_52_6373 (protein)
# chain: MEERARELARRILELAEAGDEEGLREEVRRIVEEESDELIAAVLRELRDMILTEPGLDPEALLTAAATLASEVLEAEKGTPETWAALTELLAAALALEQA
# Molecular target: GABARAP, O95166
# Sequence (O95166 whole entry, the tested form may be a part): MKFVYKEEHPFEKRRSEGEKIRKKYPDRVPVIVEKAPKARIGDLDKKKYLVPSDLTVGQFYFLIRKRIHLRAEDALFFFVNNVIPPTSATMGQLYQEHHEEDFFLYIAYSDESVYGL
# Test: median log2 fold change of GCK-ALFA target abundance (FLAG IP / Myc IP barcode read proportion) (log2 ratio); each designed protein is fused to an ALFA-tag nanobody in HEK293 cells to bring the named protein to FLAG-tagged glucokinase (GCK); Myc marks an untargeted standard; higher = target protein stabilised (more abundant)
# Conditions: target protein: 3xFLAG-MCP-GCK-ALFA reporter; HEK293 landing pad (RPLP)
# Method in brief: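 An ALFA-nanobody-fused binder library was recombined into HEK293 landing-pad cells and induced with 2 μg mL^−1 doxycycline. Cells were transfected with a plasmid expressing a FLAG-tagged target and a Myc-tagged standard. After 48 h, lysates underwent anti-FLAG and anti-Myc immunoprecipitation, and circular RNA barcodes were reverse transcribed, amplified and sequenced. Target abundance is the per-binder median log2 ratio of FLAG to Myc barcode read proportions. Barcodes needed ≥10^−7 proportion in both replicates, binders ≥3 barcodes per replicate, and a 10^−6 pseudocount was added; the two replicates were pooled.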
row,Binder,median log2 fold change
1,B1,0.324
2,B2,-0.0356
3,B3,0.268
4,B4,-0.725
5,B5,-0.604
6,B6,0.293
7,B7,-0.452
8,B8,0.0572
9,B9,0.117
10,B10,-0.269
11,B11,0.333
12,B12,-0.658
13,B13,0.234
14,B14,-0.798
15,B15,-0.29
16,B16,0.174
17,B17,-0.061
18,B18,0.0662
19,B19,0.2
20,B20,-0.715
21,B21,0.0143
22,B22,0.239
23,B23,0.15
24,B24,-0.302
25,B25,-0.0585
26,B26,-0.302
27,B27,-0.139
28,B28,0.284
29,B29,-0.998
